Measured values as given in PubChem BioAssay (EPA / NIEHS).
The source made the active and inactive calls. How the source made its calls: active means hit-call score of the fitted dose curve at least 0.9, where 1 is the maximum; inactive means score below 0.9.

assay: APR_HepG2_P-H2AX_24hr: Apredica 24-hour HepG2 Assay for H2AX Phosphorylation (AID 2282920); conditions: high-content imaging, actives raise or lower the signal
Procedure: APR_HepG2_24hr is a cell-based, multiplexed-readout assay that uses HepG2, a human liver cell line, with measurements taken at 24 hours after chemical dosing in a 384-well plate.APR_HepG2_P-H2AX_24hr is one of 10 assay component(s) measured or calculated from the APR_HepG2_24hr assay. It is designed to make measurements of dna content, a form of viability reporter, as detected with fluorescence intensity signals by HCS Fluorescent Imaging technology.Data from the assay component APR_HepG2_P-H2AX_24hr was analyzed into 1 assay endpoint. This assay endpoint, APR_HepG2_P-H2AX_24hr, was analyzed with bidirectional fitting relative to DMSO as the negative control and baseline of activity. Using a type of viability reporter, measures of protein for gain or loss-of-signal activity can be used to understand the signaling at the pathway-level as they relate to the gene . Furthermore, this assay endpoint can be referred to as a primary readout, because this assay has produced multiple assay endpoints where this one serves a signaling function. To generalize the intended target to other relatable targets, this assay endpoint is annotated to the dna binding intended target family, where the subfamily is cellular response to DNA damage stimulus.
Cells were treated with dimethyl sulfoxide (DMSO) as a solvent control at a final concentration of 0.5% v/v or with compounds in DMSO with a resulting final DMSO concentration of 0.5% v/v. Compound treatment was done at concentrations of 0.39, 0.78, 1.56, 3.12, 6.24, 12.5, 25, 50, 100, and 200 uM in duplicate on each plate. Cells were treated with compounds for 1, 24, or 72 hr. Carbonyl […] m-chloro-phenylhydrazone (CCCP) and taxol were used as positive controls for mitochondrial function and cytoskeletal stability, respectively; DMSO served as the negative control for this experiment. Cells were fixed by the direct addition of 50 uL formaldehyde in Hank's Balanced Salt Solution (HBSS) to a final concentration of 3.7%. After incubation in the fixation medium for 30 min at room temperature (293-298 K), cells were rinsed twice with HBSS and treated with cell permeabilization buffer (16 uL of 0.5% Triton X-100) for 10 min at room temperature (293-298 K) before labeling. For mitochondrial membrane potential and mitochondrial measurements, pre-fixed cells were incubated with 50 uL of MitoTracker Red CMXRos (Invitrogen) at a concentration of 250 nM for 30 min before fixation. In the remaining cases, post-fixed cells were labeled by incubation with a multiplexed mixture of primary antibodies in HBSS for 60 min at room temperature (293-298 K) to detect immunoreactivity of c-Jun (1:500), phospho-histone H3 (1:100), phospho-histone H2A.x (1:200), p53 (1:400), alpha-tubulin (1:200) and Hoechst 33342 (2 ug/mL). Cells were labeled for multiplexed imaging on two separate plates: a) Hoechst 33342, MitoTracker Red, phospho-histone H3, and alpha-tubulin, and b) Hoechst 33342, phospho-histone H2A.x, and c-Jun. A final rinse with HBSS (50 uL) was performed before analysis. The primary and secondary antibodies for the proteins were phospho-histone H3 (rabbit anti-phospho-histone H3 and FITC-donkey anti-rabbit IgG), phospho-histone H2A.x (mouse anti-phospho-histone H2A.x and FITC-donkey anti-mouse IgG), c-Jun (rabbit anti-phospho-c-Jun and Cy3-donkey anti-rabbit IgG), p53 (sheep anti-p53 and Cy5-donkey anti-sheep IgG), alpha-tubulin (mouse anti-alpha-tubulin and Cy5-donkey anti-mouse IgG). These antibodies are available as the CellCiphr HepG2 assay kit (Millipore).Digital images of each well were captured using a Cellomics ArrayScan VTI (Thermo Scientific Cellomics) (0.8 NA objective, 0.63x optical coupler, and XF-93 filter set) at 20x magnification. The images were acquired using the autofocus feature of the ArrayScan instrument, which entails the following steps. First, the camera focuses on channel 1 (Hoechst 33342), where nuclei are identified. Second, a Z offset of 1 um is used for capturing mitochondria (MitoTracker Red). […]

Structure (SMILES) | outcome | AC50
CCOc1ccc(C(C)(C)COCc2cccc(Oc3ccccc3)c2)cc1 | inactive | 
CCOC(=O)c1ccccc1C(=O)OCC | inactive | 
Cc1cccc(N)c1 | inactive | 
CCC(C)(C)c1ccc(O)cc1 | inactive | 
c1ccc2c(c1)Nc1ccccc1S2 | inactive | 
c1ccc(OP(Oc2ccccc2)Oc2ccccc2)cc1 | inactive | 
CCC1(c2ccccc2)C(=O)N=C(O)NC1=O (stereo not given) | inactive | 
ClC(Cl)c1ccccc1 | inactive | 
Cc1ccc([N+](=O)[O-])cc1C | inactive | 
CCCCCCCc1ccc(O)cc1 | inactive | 
Nc1ccc(Cl)cc1 | inactive | 
[N-]=[N+]=[N-] | inactive | 
Cc1ccc(N)cc1N | inactive | 
CCCCc1ccccc1 | inactive | 
CC(C)(C)c1ccc(O)cc1 | inactive | 
CCOP(=S)(OCC)SCSCC |  | 107 µM (active)
c1nc[nH]n1 | inactive | 
CCOS(=O)(=O)OCC | inactive | 
COCCOCCO | inactive | 
CC(Cc1ccc(OCC(=O)O)cc1)NCC(O)c1csc(C(F)(F)F)n1 (stereo not given) | inactive | 

Structure (SMILES) | outcome | AC50
Nc1cc2c3c(c1)C(c1ccccc1)=N[C@@H](NC(=O)c1cccnc1)C(=O)N3CC2 | inactive | 
CCN(CC)c1ccccc1 | inactive | 
c1cc2c3c(cccc3c1)CC2 | inactive | 
ClC(Cl)(Cl)c1ccccc1 | inactive | 
O=C(O)C(Cl)Cl | inactive | 
CC(C)(C)OOC(C)(C)C | inactive | 
O=[N+]([O-])c1ccc(Cl)c(Cl)c1 | inactive | 
O=P1(N(CCCl)CCCl)NCCCO1 (stereo not given) | inactive | 
O=[N+]([O-])c1ccccc1 | inactive | 
Cc1ccc(O)cc1C | inactive | 
CC(Cl)(Cl)C(=O)O | inactive | 
CCCN(CCC)c1c([N+](=O)[O-])cc(C(C)C)cc1[N+](=O)[O-] | inactive | 
CN(C)C(=O)Cl | inactive | 
ClC1=C(Cl)C2(Cl)C3C(Cl)C(Cl)CC3C1(Cl)C2(Cl)Cl (stereo not given) |  | 72.8 µM (active)
OCC1CO1 (stereo not given) | inactive | 
CCCCN(CCCC)N=O | inactive | 
CCNc1nc(Cl)nc(NC(C)(C)C)n1 | inactive | 
Nc1ccc2ccccc2c1 | inactive | 
O=C(O)C1C(C(=O)O)C2(Cl)C(Cl)=C(Cl)C1(Cl)C2(Cl)Cl (stereo not given) | inactive | 
CSC(C)(C)C=NO | inactive | 
